Data on 25 compounds can be found in PubChem BioAssay (NCATS).

Values joined by “and” are separate entries in the source; they are usually repeats but may differ in a detail not shown here. Equal entries are not always repeated. Inconclusive results are not listed. Unmarked numbers belong to inactive results. Active and inactive are the calls of the source. Calls follow the shape of the dose curve; as a rule, active = well fitted curve in the direction sought with a large enough effect; inconclusive = small, poorly fitted or top-dose-only effect, or another doubt; inactive = no such curve, though single readings can be large; an effect the other way counts as inactive or inconclusive.
Potency is read from the fitted curve at half-maximal effect.

A short description of one test: qHTS of pediatric cancer cell lines to identify multiple opportunities for drug repurposing: Primary screen for OHS-50 cells (AID 1347103). Also: nearly all actives have a fitted effect of over 40% in size.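 As to activity change, negative = cytotoxic: plate controls were DMSO neutral control for no effect and bortezomib positive control for full effect.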 The note with it: OHS-50 osteosarcoma viability, CellTiter-Glo luminescence, 48 h; series mostly up to 57.3 µM; activity change, negative = cytotoxic: at the top concentration. An outline of the steps:
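Cells (500-1,000/well) rested 5 h, then received compounds for 48 h; metabolically active cells were measured by CellTiter-Glo luminescence. Final concentrations spanned up to 46 µM (MIPE, 11-point) or 0.59 nM-46 µM (NPC, 8-point) in primary screens, 11-point in follow-ups.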
(In general: Quantitative high-throughput screening tests each substance at several concentrations.)
Take `CC(=O)Oc1ccccc1C(=O)Nc1ncc([N+](=O)[O-])s1`: the Potency was 22.2 µM (active).

As to `OCc1ccc(-c2nn(Cc3ccccc3)c3ccccc23)o1`, the Potency is 1.72 µM (active).

Turning to `COc1cc2nc(N3CCCN(C)CC3)nc(NC3CCN(Cc4ccccc4)CC3)c2cc1OC`, the Potency is 8.63 µM (active).

On to `O=C(O)c1ccc(-n2nc(-c3ccccc3O)nc2-c2ccccc2O)cc1`, for which the Potency was 21.7 µM (active).

In the case of `COC(=O)Nc1nc2ccc(S(=O)c3ccccc3)cc2[nH]1` (stereo not drawn), the Potency was 1.1 µM (active) and 24.3 µM (active).

With `CNCC[C@H](Oc1cccc2ccccc12)c1cccs1`, the Potency was 15.5 µM (active).

Take `CCCCc1oc2ccc(NS(C)(=O)=O)cc2c1C(=O)c1ccc(OCCCN(CCCC)CCCC)cc1`: the Potency was 10.9 µM (active) and 15.5 µM (active).

Consider `O[C@@H](CNC[C@H](O)[C@H]1CCc2cc(F)ccc2O1)[C@@H]1CCc2cc(F)ccc2O1`, for which the Potency is 24.3 µM (active) and 27.6 µM (active).

Turning to `COc1ccc(C(=O)CC(=O)c2ccc(C(C)(C)C)cc2)cc1`, the “activity change, negative = cytotoxic” value was 4.62%.

For the compound `Oc1c(Cl)cc(Cl)c2cccnc12`, the Potency was 12.3 µM (active) and 27.3 µM (active).

`O=S(=O)(c1cccc2cnccc12)N1CCCNCC1`: the Potency entry is “inactive”.

Turning to `CCOC(=O)[C@H](CCc1ccccc1)N[C@H]1CCc2ccccc2N(CC(=O)O)C1=O`, the Potency is 24.3 µM (active).

With `Cc1ccc(S(=O)(=O)N[C@@H](Cc2ccccc2)C(=O)CCl)cc1`, the Potency is 19.3 µM (active).

Take `CCOC(=O)c1ccc(C#Cc2ccc3c(c2)C(C)(C)CCS3)nc1`: the Potency was 777 nM (active) and 54.4 nM (active).

Turning to `COC(=O)Nc1nc2ccc(C(=O)c3ccccc3)cc2[nH]1`, the Potency was 138 nM (active) and 1.53 µM (active).

For the compound `Nc1nc(F)nc2c1ncn2[C@@H]1O[C@H](CO)[C@@H](O)[C@@H]1O`, the Potency was 55 nM (active) and 485 nM (active).

On to `CC(C)(C)NC(=O)[C@H]1CC[C@H]2[C@@H]3CC[C@H]4NC(=O)C=C[C@]4(C)[C@H]3CC[C@]12C`, for which the Potency was 12.2 µM (active).

A short description of a further test: qHTS of pediatric cancer cell lines to identify multiple opportunities for drug repurposing: Primary screen for RD cells (AID 1347104). Also: nearly all actives have a fitted effect of over 55% in size.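 As to activity change, negative = cytotoxic: plate controls were DMSO for no effect and bortezomib for full effect.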 The following applies: RD rhabdomyosarcoma viability, CellTiter-Glo luminescence, 48 h; series mostly up to 46 µM; activity change, negative = cytotoxic: at the top concentration. A digest of the protocol: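 Viability was measured as metabolically active cells after 48 hours of treatment, read by CellTiter-Glo luminescence. Compounds were tested at multiple final concentrations, giving concentration-response curves.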
As for `CC(=O)Oc1ccccc1C(=O)Nc1ncc([N+](=O)[O-])s1`, the Potency was 42.9 µM (active) and 23.7 µM (active).

With `OCc1ccc(-c2nn(Cc3ccccc3)c3ccccc23)o1`, the “activity change, negative = cytotoxic” value was -9.9%.

On to `COc1cc2nc(N3CCCN(C)CC3)nc(NC3CCN(Cc4ccccc4)CC3)c2cc1OC`, for which the Potency was 8.33 µM (active).

Take `CCC(=O)O[C@]1(C(=O)SCF)[C@H](C)C[C@H]2[C@@H]3C[C@H](F)C4=CC(=O)C=C[C@]4(C)[C@@]3(F)[C@@H](O)C[C@@]21C`: the Potency entry is “inactive”.

As to `NC(=O)c1cccnc1`, the Potency entry was “inactive”.

In the case of `N=C(N)c1ccc(OCCCCCOc2ccc(C(=N)N)cc2)cc1`, the Potency was 18.7 µM (active).

Take `Cc1c(-c2ccc(O)cc2)n(Cc2ccc(OCCN3CCCCCC3)cc2)c2ccc(O)cc12`: the “activity change, negative = cytotoxic” value is 11.5%.

On to `COc1ccc2cc3[n+](cc2c1OC)CCc1cc2c(cc1-3)OCO2`, for which the Potency was 10.5 µM (active).

In the case of `CCC(C)(C)c1ccc(CC(C)CN2C[C@@H](C)O[C@@H](C)C2)cc1` (stereo partly drawn), the Potency entry is “inactive”.

On to `CNCC[C@H](Oc1cccc2ccccc12)c1cccs1`, for which the Potency is 26.6 µM (active) and 4.69 µM (active).

For `CCCCc1oc2ccc(NS(C)(=O)=O)cc2c1C(=O)c1ccc(OCCCN(CCCC)CCCC)cc1`, the Potency is 18.7 µM (active) and 23.7 µM (active).

On to `O[C@@H](CNC[C@H](O)[C@H]1CCc2cc(F)ccc2O1)[C@@H]1CCc2cc(F)ccc2O1`, for which the Potency was 33.2 µM (active).

For the compound `CN(C)c1ccc(C(=C2C=CC(=[N+](C)C)C=C2)c2ccc(N(C)C)cc2)cc1`, the Potency is 1.88 µM (active) and 662 nM (active).

With `Oc1c(Cl)cc(Cl)c2cccnc12`, the Potency was 5.31 µM (active) and 26.4 µM (active).

In the case of `O=S(=O)(c1cccc2cnccc12)N1CCCNCC1`, the Potency result is “inactive”.

Consider `CCOC(=O)[C@H](CCc1ccccc1)N[C@H]1CCc2ccccc2N(CC(=O)O)C1=O`, for which the Potency was 26.4 µM (active).

Turning to `Cc1ccc(S(=O)(=O)N[C@@H](Cc2ccccc2)C(=O)CCl)cc1`, the Potency is 26.4 µM (active).

With `CCOC(=O)c1ccc(C#Cc2ccc3c(c2)C(C)(C)CCS3)nc1`, the Potency entry is “inactive”.

For `S=P(N1CC1)(N1CC1)N1CC1`, the Potency entry was “inactive”.

As for `COC(=O)Nc1nc2ccc(C(=O)c3ccccc3)cc2[nH]1`, the Potency is 1.66 µM (active).

As to `Nc1nc(F)nc2c1ncn2[C@@H]1O[C@H](CO)[C@@H](O)[C@@H]1O`, the Potency was 0.833 µM (active).
